We go through 15 compounds from PubChem BioAssay (NCATS).

Results filed as inconclusive are left out. Calls of active or inactive are those of the source. Unless noted, the rule behind the calls is not given here.

A short description of experiment [1]: qHTS profiling of the MIPE4 collection as inhibitors of Plasmodium falciparum (3D7) proliferation (AID 743344).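 Note: scaled between DMSO vehicle wells and 0.29 µM artemisinin as full inhibition.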 Conditions: P. falciparum 3D7 in erythrocytes, SYBR Green DNA fluorescence, 72 h; at 28.5 µM. The essentials:
(§1)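 Erythrocytes infected with P. falciparum (0.3% parasitemia, 2.5% hematocrit) incubated with compounds 72 h at 37 C, 5% CO2. Lysis with saponin/Triton buffer containing SYBR Green I, overnight at room temperature in the dark; DNA fluorescence (485/535 nm) normalised to 0.29 uM artemisinin and DMSO.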
In general terms: qHTS replaces the single test concentration by a dilution series.

The nature of experiment [2]: qHTS profiling of the MIPE4 collection as inhibitors of Plasmodium falciparum (DD2) proliferation (AID 743345). The following applies: P. falciparum Dd2 in erythrocytes, SYBR Green DNA, 72 h; at 28.5 µM. Summed up:
as §1

A short description of experiment [3]: qHTS profiling of the MIPE4 collection as inhibitors of Plasmodium falciparum (DD2) proliferation (Rep 2) (AID 743346). Conditions: P. falciparum Dd2 in erythrocytes, SYBR Green DNA, 72 h; at 28.5 µM. The essentials:
as §1

The nature of experiment [4]: qHTS profiling of the MIPE4 collection as inhibitors of Plasmodium falciparum (HB3) proliferation (AID 743347).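 Note: plate controls were DMSO vehicle wells for no effect and artemisinin wells for full effect.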 Conditions: P. falciparum HB3 in erythrocytes, SYBR Green DNA, 72 h; at 28.5 µM. The essentials: as §1
Experiment [5] is described as follows: qHTS profiling for inhibitors of Plasmodium falciparum (3D7) proliferation (AID 743322).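 Note: infected erythrocytes exposed to compound for 72 h before lysis; 100% = DMSO vehicle wells and 0% = 0.29 µM artemisinin.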 Conditions: P. falciparum 3D7 proliferation; at 28.7 µM (top of the series). Summed up:
as §1

Experiment [6] can be described thus: qHTS profiling for inhibitors of Plasmodium falciparum (DD2) proliferation (AID 743323). Conditions: lower = more inhibition; at 28.7 µM (top of the series). The essentials: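 Parasite DNA quantified by SYBR Green fluorescence (ex 485, em 535 nm) after saponin/Triton lysis and overnight dark incubation. Cultures: 0.3% parasitemia, 2.5% hematocrit, 72 h, 37 C; data scaled between DMSO and 0.29 uM artemisinin.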

Experiment [7] can be described thus: qHTS profiling for inhibitors of Plasmodium falciparum (HB3) proliferation (AID 743324; active = well fitted curve in the direction sought with a large enough effect; an effect the other way counts as inactive or inconclusive;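 note: 100% = DMSO vehicle wells and 0% = artemisinin-treated control wells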). Conditions: Plasmodium falciparum HB3 blood-stage proliferation; at 28.7 µM (top of the series). Summed up: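 P. falciparum HB3 grown in erythrocytes (0.3% parasitemia, 2.5% hematocrit final) with compound for 72 h at 37 C, 5% CO2. Parasite DNA detected by SYBR Green after saponin/triton lysis overnight; normalized to 0.29 uM artemisinin and DMSO.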

Experiment [8] is described as follows: qHTS Assay for Identifying Gametocytocidal Compounds (AID 743244; active = well fitted curve in the direction sought with a large enough effect; an effect the other way counts as inactive or inconclusive;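 note: % is set by controls: 0 for no effect and ±100 for the full control effect; actives lower the fluorescent signal which means gametocytes are killed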). Conditions: P. falciparum 3D7 stage III-V gametocytes, alamarBlue, 72 h; stronger effect = lower value. Summed up: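 A resazurin-based viability read-out was applied to mature P. falciparum gametocytes: 72 h compound treatment, then 24 h dye incubation, with falling fluorescence signalling gametocytocidal effect.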

In the case of `CN(C(=O)OC(C)(C)C)[C@@H](Cc1ccc(O[S+](=O)([O-])c2cccc3cnccc23)cc1)C(=O)N1CCN(C(=O)OCc2ccccc2)CC1`, the parasite growth, % of DMSO control in experiment [1] was 5.7%. The parasite growth remaining, % of DMSO control (lower = more inhibition) in experiment [2] amounted to 6.02%. Further, the parasite growth, % of control (lower = inhibition) in experiment [3] was 18.5%. In addition, in experiment [4], the growth, % of control was 8.16%.

On to `N[C@@H](Cc1ccc(OS(=O)(=O)c2ccccn2)cc1)C(=O)N1CCN(c2ccccc2)CC1`, for which, in experiment [5], the remaining parasite growth % (stronger effect = lower value) came to 98.8%. Further, the activity, percent of control in experiment [6] came to 43.6%. For the same compound, the remaining proliferation (% of control), lower = more inhibition in experiment [7] was found to be 67%.

As for `CC(C)(C)OC(=O)N[C@@H](Cc1ccc(O[S+](=O)([O-])c2cccc3cccnc23)cc1)C(=O)N1CCN(c2ccccc2)CC1`, the remaining parasite growth % (stronger effect = lower value) in experiment [5] was -0.907%. Further, in experiment [6], the activity, percent of control is -0.148%. For the same compound, in experiment [7], the remaining proliferation (% of control), lower = more inhibition was -0.0202%.

Take `COC(=O)[C@H](Cc1ccc(O[S+](=O)([O-])c2cccc3cnccc23)cc1)N[S+](=O)([O-])c1ccc2cnccc2c1`: in experiment [5], the remaining parasite growth % (stronger effect = lower value) turned out to be 13.9%. Moreover, the activity, percent of control in experiment [6] came to 29.2%. The remaining proliferation (% of control), lower = more inhibition in experiment [7] is 6.01%.

As for `O=C([C@H](Cc1ccc(O[S+](=O)([O-])c2ccccn2)cc1)N[S+](=O)([O-])c1cccc2cnccc12)N1CCN(c2ccccc2)CC1`, in experiment [5], the remaining parasite growth % (stronger effect = lower value) was -0.962%. The activity, percent of control in experiment [6] amounted to 2.47%. In experiment [7], the remaining proliferation (% of control), lower = more inhibition was 0.0492%.

Consider `CC(O)[C@@H]1NC(=O)[C@H](CCCCN)NC(=O)[C@@H](Cc2c[nH]c3ccccc23)NC(=O)[C@H](Cc2ccccc2)NC(=O)[C@@H](NC(=O)[C@H](N)Cc2ccccc2)CSSC[C@@H](C(=O)N[C@H](CO)[C@@H](C)O)NC1=O` (some centres not stated), for which the max response in experiment [8] is -8.72% (inactive).

Turning to `CN(C)c1cc(NC(=O)CNC(C)(C)C)c(O)c2c1C[C@H]1C[C@H]3[C@H](N(C)C)C(=O)C(C(N)=O)=C(O)[C@@]3(O)C(=O)C1=C2O`, in experiment [8], the max response was 7.63% (inactive).

For the compound `O=C([C@H](Cc1ccc(OS(=O)(=O)c2cccc3cnccc23)cc1)NS(=O)(=O)c1cccc2cnccc12)N1CCN(c2ccccc2)CC1`, the remaining parasite growth % (stronger effect = lower value) in experiment [5] was -0.827%. Further, the activity, percent of control in experiment [6] turned out to be 1.24%. In addition, the remaining proliferation (% of control), lower = more inhibition in experiment [7] stood at 0.712%.

With `O=C([C@H](Cc1ccc(O[S+](=O)([O-])c2cccnc2)cc1)N[S+](=O)([O-])c1cccnc1)N1CCN(c2ccccc2)CC1`, the remaining parasite growth % (stronger effect = lower value) in experiment [5] amounted to 15.8%. Further, the activity, percent of control in experiment [6] came to 16.7%. The remaining proliferation (% of control), lower = more inhibition in experiment [7] came out at 3.22%.

`CCN(CC)CCOc1ccc2c(=O)c3ccc(Cl)cc3n(CCN(CC)CC)c2c1`: the remaining parasite growth % (stronger effect = lower value) in experiment [5] was -1.28%. The activity, percent of control in experiment [6] was 0.385%. Also, the remaining proliferation (% of control), lower = more inhibition in experiment [7] is -0.0504%. This compound showed a parasite growth, % of DMSO control in experiment [1] of 4.98%. Further, the parasite growth remaining, % of DMSO control (lower = more inhibition) in experiment [2] stood at 6.06%. In addition, the parasite growth, % of control (lower = inhibition) in experiment [3] worked out at 27.8%. For the same compound, the growth, % of control in experiment [4] was determined as 5.14%.

`CO[C@@]12[C@H](COC(N)=O)C3=C(C(=O)C(C)=C(N)C3=O)N1C[C@H]1N[C@H]12`: the remaining parasite growth % (stronger effect = lower value) in experiment [5] was -0.57%. Besides, the activity, percent of control in experiment [6] came out at 0.869%. Besides, the remaining proliferation (% of control), lower = more inhibition in experiment [7] is -0.956%.

`CCCCC(F)(F)[C@@]1(O)CC[C@H]2[C@@H](CC(=O)[C@@H]2CCCCCCC(=O)O)O1`: the max response in experiment [8] is 2.98% (inactive).

Consider `NC[C@@H]1O[C@H](O[C@H]2[C@@H](O)[C@H](O[C@@H]3[C@@H](O)[C@H](N)C[C@H](N)[C@H]3O[C@H]3O[C@H](CN)[C@@H](O)[C@H](O)[C@H]3N)O[C@@H]2CO)[C@H](N)[C@@H](O)[C@@H]1O`, for which, in experiment [8], the max response is -12% (inactive).

Regarding `CS(=O)(=O)c1ccc(-c2cnc(N)c(-c3ccc(C(F)(F)F)nc3)c2)cc1`, the remaining parasite growth % (stronger effect = lower value) in experiment [5] is 2.16%. For the same compound, the activity, percent of control in experiment [6] is 8.27%. In addition, in experiment [7], the remaining proliferation (% of control), lower = more inhibition turned out to be 4.13%.

For `O=C([C@H](Cc1ccc(OS(=O)(=O)c2ccccn2)cc1)NS(=O)(=O)c1ccccn1)N1CCN(c2ccccc2)CC1`, the remaining parasite growth % (stronger effect = lower value) in experiment [5] was found to be 49.4%. In addition, in experiment [6], the activity, percent of control was 24.7%. The remaining proliferation (% of control), lower = more inhibition in experiment [7] was determined as 18.6%.
